{
  "source": "the supplement of paper PMC8975748",
  "note": "Where a name gives a salt, the structure may show the parent alone.",
  "data": [
    {"system": "Saccharomyces cerevisiae BY4741 SeMeCo community", "test": "z-score of subpopulation abundance vs DMSO median, subpopulation auxotrophic for HUM; higher = larger share of this subpopulation than in DMSO controls", "conditions": "10 µM; 24 h; SM minimal medium; subpopulation (auxotrophy): HUM", "outline": "(§1)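 A community of Saccharomyces cerevisiae BY4741 was built from four plasmids that each restored one auxotrophy and encoded a distinct fluorescent protein. Pre-grown overnight to OD600 1.0 and diluted to 0.3, it was dispensed at 70 µl into 384-well plates acoustically predosed with library drugs for a final 10 µM, and grown 24 h in minimal SM medium. Cells were then paraformaldehyde-fixed and imaged by automated confocal microscopy. Thresholds and autofluorescence correction came from single-auxotroph fluorescent strains, and each subpopulation's abundance was scored as a z-score relative to the vehicle-well median.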", "values": [
      {"smiles": "CC1=CC[C@@](O)(C(C)C)CC1", "note": "[Terpinen-4-ol]", "z-score of subpopulation abundance": -0.35},
      {"smiles": "CC[C@@H]1/C=C(\\C)C[C@H](C)C[C@H](OC)[C@H]2O[C@@](O)(C(=O)C(=O)N3CCCC[C@H]3C(=O)O[C@H](/C(C)=C/[C@@H]3CC[C@H](Cl)[C@H](OC)C3)[C@H](C)[C@@H](O)CC1=O)[C@H](C)C[C@@H]2OC", "note": "[Pimecrolimus]", "z-score of subpopulation abundance": 0.94},
      {"smiles": "CC[N+](CC)(CC)CCOc1cccc(OCC[N+](CC)(CC)CC)c1OCC[N+](CC)(CC)CC", "note": "[Gallamine Triethiodide]", "z-score of subpopulation abundance": 0.25},
      {"smiles": "CN1[C@@H](CC(=O)c2ccccc2)CCC[C@H]1C[C@H](O)c1ccccc1", "note": "[Lobeline hydrochloride]", "z-score of subpopulation abundance": 0.22},
      {"smiles": "CCC(C)n1ncn(-c2ccc(N3CCN(c4ccc(OCC5COC(Cn6cncn6)(c6ccc(Cl)cc6Cl)O5)cc4)CC3)cc2)c1=O", "note": "(stereo not drawn) [Itraconazole]", "z-score of subpopulation abundance": 9.21},
      {"smiles": "OC[C@H]1O[C@H](OCC2O[C@@H](O)[C@H](O)[C@@H](O)[C@@H]2O)[C@H](O)[C@@H](O)[C@H]1O", "note": "(stereo partly drawn) [Melibiose]", "z-score of subpopulation abundance": 0.46},
      {"smiles": "C[N+](C)(C)CCO.[Cl-]", "note": "[Choline Chloride]", "z-score of subpopulation abundance": -0.76},
      {"smiles": "COc1ccc(C(Cl)=C(c2ccc(OC)cc2)c2ccc(OC)cc2)cc1", "note": "[Chlorotrianisene]", "z-score of subpopulation abundance": 0.82},
      {"smiles": "COC(=O)C1=C(C#N)NC(C)=C(C(=O)OC(C)C)C1c1cccc([N+](=O)[O-])c1", "note": "(stereo not drawn) [Nilvadipine]", "z-score of subpopulation abundance": -0.21},
      {"smiles": "CC(=O)O[C@]1(C(C)=O)CC[C@H]2[C@@H]3C[C@H](C)C4=CC(=O)CC[C@]4(C)[C@H]3CC[C@@]21C", "note": "[Medroxyprogesterone acetate]", "z-score of subpopulation abundance": -0.19},
      {"smiles": "O=C(c1ccc(F)cc1)C1CCN(CCn2c(=O)[nH]c3ccccc3c2=O)CC1", "note": "[Ketanserin]", "z-score of subpopulation abundance": -0.47},
      {"smiles": "Cc1onc(-c2c(Cl)cccc2Cl)c1C(=O)N[C@@H]1C(=O)N2[C@@H]1SC(C)(C)[C@@H]2C(=O)O", "note": "[Dicloxacillin Sodium]", "z-score of subpopulation abundance": -0.11},
      {"smiles": "C(=C\\c1ccccc1)/CN1CCN(C(c2ccccc2)c2ccccc2)CC1", "note": "[Cinnarizine]", "z-score of subpopulation abundance": 1.64},
      {"smiles": "C=CC[N+]1([C@H]2C[C@H]3[C@@H]4CC[C@H]5C[C@H](O)[C@@H](N6CCOCC6)C[C@]5(C)[C@H]4CC[C@]3(C)[C@H]2OC(C)=O)CCCC1", "note": "[Rocuronium Bromide]", "z-score of subpopulation abundance": -1.09},
      {"smiles": "CCn1cc(C(=O)O)c(=O)c2cc(F)c(N3CCNCC3)cc21", "note": "[Norfloxacin]", "z-score of subpopulation abundance": 0.46},
      {"smiles": "CN1CCC(=C2c3ccccc3CCc3sccc32)CC1", "note": "[Pizotifen Malate]", "z-score of subpopulation abundance": -0.14},
      {"smiles": "CC1(C)S[C@@H]2[C@H](NC(=O)[C@H](NC(=O)N3CCN(S(C)(=O)=O)C3=O)c3ccccc3)C(=O)N2[C@H]1C(=O)O", "note": "[Mezlocillin Sodium]", "z-score of subpopulation abundance": -0.29},
      {"smiles": "Cc1c(OCC(F)(F)F)ccnc1C[S@@+]([O-])c1nc2ccccc2[nH]1", "note": "[Dexlansoprazole]", "z-score of subpopulation abundance": -0.66},
      {"smiles": "Cc1nc(C)c(Cl)c(O)c1Cl", "note": "[Clopidol]", "z-score of subpopulation abundance": -0.08},
      {"smiles": "O=C(CCCN1CCN(c2ccccn2)CC1)c1ccc(F)cc1", "note": "[Azaperone]", "z-score of subpopulation abundance": 1.31},
      {"smiles": "COc1ccc(C(=O)NCc2ccc(OCCN(C)C)cc2)cc1OC", "note": "[Itopride hydrochloride]", "z-score of subpopulation abundance": 0.81},
      {"smiles": "CSCC1CN(/N=C/c2ccc([N+](=O)[O-])o2)C(=O)O1", "note": "(stereo not drawn) [Nifuratel]", "z-score of subpopulation abundance": -2.83}
    ]},
    {"system": "Saccharomyces cerevisiae BY4741 SeMeCo community", "test": "z-score of subpopulation abundance vs DMSO median, subpopulation auxotrophic for LUM; higher = larger share of this subpopulation than in DMSO controls", "conditions": "10 µM; 24 h; SM minimal medium; subpopulation (auxotrophy): LUM", "outline": "as §1", "values": [
      {"smiles": "CC(C(=O)O)c1ccc(C(=O)c2cccs2)cc1", "note": "(stereo not drawn) [Suprofen]", "z-score of subpopulation abundance": -0.07},
      {"smiles": "COc1cccc2c1C(=O)c1c(O)c3c(c(O)c1C2=O)C[C@@](O)(C(=O)CO)C[C@@H]3O[C@H]1C[C@H](N)[C@H](O[C@@H]2CCCCO2)[C@H](C)O1", "note": "[Pirarubicin]", "z-score of subpopulation abundance": -0.26},
      {"smiles": "N=C(N)NC(=N)N1CCOCC1", "note": "[Moroxydine HCl]", "z-score of subpopulation abundance": 0.38},
      {"smiles": "Nc1c(CC(=O)O)cccc1C(=O)c1ccccc1", "note": "[Amfenac Sodium Monohydrate]", "z-score of subpopulation abundance": -0.56},
      {"smiles": "CN1CCN(c2c(F)cc3c(=O)c(C(=O)O)cn4c3c2OCN4C)CC1", "note": "[Marbofloxacin]", "z-score of subpopulation abundance": -0.82},
      {"smiles": "CN1CCOC(c2ccccc2)c2ccccc2C1", "note": "(stereo not drawn) [Nefopam HCl]", "z-score of subpopulation abundance": -0.26},
      {"smiles": "COc1ccc(C(C)=O)c(O)c1", "note": "[Paeonol]", "z-score of subpopulation abundance": -0.79},
      {"smiles": "Cc1ccc2c(Cl)cc(Cl)c(O)c2n1", "note": "[Chlorquinaldol]", "z-score of subpopulation abundance": 16.2},
      {"smiles": "CN(C)CCC=C1c2ccccc2C=Cc2ccccc21", "note": "[Cyclobenzaprine HCl]", "z-score of subpopulation abundance": -0.09},
      {"smiles": "CCNC(=O)[C@@H]1CCCN1C(=O)[C@H](CCCNC(=N)N)NC(=O)[C@H](CC(C)C)NC(=O)[C@@H](CC(C)C)NC(=O)[C@H](Cc1ccc(O)cc1)NC(=O)[C@H](CO)NC(=O)[C@H](Cc1c[nH]c2ccccc12)NC(=O)[C@H](Cc1c[nH]cn1)NC(=O)[C@@H]1CCC(=O)N1", "note": "[Leuprolide Acetate]", "z-score of subpopulation abundance": 0.35},
      {"smiles": "CCN1CCN(c2cc3c(cc2F)c(=O)c(C(=O)O)cn3C2CC2)CC1", "note": "[Enrofloxacin]", "z-score of subpopulation abundance": -0.06},
      {"smiles": "NC[C@H]1O[C@H](O[C@H]2[C@H](O)[C@@H](O[C@H]3O[C@H](CO)[C@@H](O)[C@H](N)[C@H]3O)[C@H](N)C[C@@H]2N)[C@H](N)C[C@@H]1O", "note": "[Tobramycin]", "z-score of subpopulation abundance": -0.69},
      {"smiles": "CCc1cccc2c3c([nH]c12)C(CC)(CC(=O)O)OCC3", "note": "(stereo not drawn) [Etodolac]", "z-score of subpopulation abundance": -0.9},
      {"smiles": "CO[C@H]1C[C@@H]2CC[C@@H](C)[C@@](O)(O2)C(=O)C(=O)N2CCCC[C@H]2C(=O)O[C@H]([C@H](C)C[C@@H]2CC[C@@H](OP(C)(C)=O)[C@H](OC)C2)CC(=O)[C@H](C)/C=C(\\C)[C@@H](O)[C@@H](OC)C(=O)[C@H](C)C[C@H](C)/C=C/C=C/C=C/1C", "note": "[Ridaforolimus (Deforolimus, MK-8669)]", "z-score of subpopulation abundance": 11},
      {"smiles": "CC1=CC[C@@](O)(C(C)C)CC1", "note": "[Terpinen-4-ol]", "z-score of subpopulation abundance": 0.2},
      {"smiles": "CC[C@@H]1/C=C(\\C)C[C@H](C)C[C@H](OC)[C@H]2O[C@@](O)(C(=O)C(=O)N3CCCC[C@H]3C(=O)O[C@H](/C(C)=C/[C@@H]3CC[C@H](Cl)[C@H](OC)C3)[C@H](C)[C@@H](O)CC1=O)[C@H](C)C[C@@H]2OC", "note": "[Pimecrolimus]", "z-score of subpopulation abundance": 4.36},
      {"smiles": "CC[N+](CC)(CC)CCOc1cccc(OCC[N+](CC)(CC)CC)c1OCC[N+](CC)(CC)CC", "note": "[Gallamine Triethiodide]", "z-score of subpopulation abundance": -0.03},
      {"smiles": "CN1[C@@H](CC(=O)c2ccccc2)CCC[C@H]1C[C@H](O)c1ccccc1", "note": "[Lobeline hydrochloride]", "z-score of subpopulation abundance": -0.75},
      {"smiles": "CCC(C)n1ncn(-c2ccc(N3CCN(c4ccc(OCC5COC(Cn6cncn6)(c6ccc(Cl)cc6Cl)O5)cc4)CC3)cc2)c1=O", "note": "(stereo not drawn) [Itraconazole]", "z-score of subpopulation abundance": 6.18},
      {"smiles": "OC[C@H]1O[C@H](OCC2O[C@@H](O)[C@H](O)[C@@H](O)[C@@H]2O)[C@H](O)[C@@H](O)[C@H]1O", "note": "(stereo partly drawn) [Melibiose]", "z-score of subpopulation abundance": 0.14},
      {"smiles": "COC(=O)C1=C(C#N)NC(C)=C(C(=O)OC(C)C)C1c1cccc([N+](=O)[O-])c1", "note": "(stereo not drawn) [Nilvadipine]", "z-score of subpopulation abundance": -0.7},
      {"smiles": "O=C(c1ccc(F)cc1)C1CCN(CCn2c(=O)[nH]c3ccccc3c2=O)CC1", "note": "[Ketanserin]", "z-score of subpopulation abundance": -0.27},
      {"smiles": "Cc1onc(-c2c(Cl)cccc2Cl)c1C(=O)N[C@@H]1C(=O)N2[C@@H]1SC(C)(C)[C@@H]2C(=O)O", "note": "[Dicloxacillin Sodium]", "z-score of subpopulation abundance": 0.88},
      {"smiles": "C(=C\\c1ccccc1)/CN1CCN(C(c2ccccc2)c2ccccc2)CC1", "note": "[Cinnarizine]", "z-score of subpopulation abundance": 0.8},
      {"smiles": "C=CC[N+]1([C@H]2C[C@H]3[C@@H]4CC[C@H]5C[C@H](O)[C@@H](N6CCOCC6)C[C@]5(C)[C@H]4CC[C@]3(C)[C@H]2OC(C)=O)CCCC1", "note": "[Rocuronium Bromide]", "z-score of subpopulation abundance": -0.48},
      {"smiles": "CCn1cc(C(=O)O)c(=O)c2cc(F)c(N3CCNCC3)cc21", "note": "[Norfloxacin]", "z-score of subpopulation abundance": -0.23},
      {"smiles": "CC1(C)S[C@@H]2[C@H](NC(=O)[C@H](NC(=O)N3CCN(S(C)(=O)=O)C3=O)c3ccccc3)C(=O)N2[C@H]1C(=O)O", "note": "[Mezlocillin Sodium]", "z-score of subpopulation abundance": -0.16},
      {"smiles": "Cc1c(OCC(F)(F)F)ccnc1C[S@@+]([O-])c1nc2ccccc2[nH]1", "note": "[Dexlansoprazole]", "z-score of subpopulation abundance": 0.16},
      {"smiles": "Cc1nc(C)c(Cl)c(O)c1Cl", "note": "[Clopidol]", "z-score of subpopulation abundance": -0.04},
      {"smiles": "O=C(CCCN1CCN(c2ccccn2)CC1)c1ccc(F)cc1", "note": "[Azaperone]", "z-score of subpopulation abundance": 0.38},
      {"smiles": "COc1ccc(C(=O)NCc2ccc(OCCN(C)C)cc2)cc1OC", "note": "[Itopride hydrochloride]", "z-score of subpopulation abundance": 0.15}
    ]}
  ]
}
